According to PubChem BioAssay (Tox21):
Results filed as inconclusive are left out. Entries that show only a call come without a potency. Active and inactive are the calls of the source. Calls come from the whole dose curve; as a rule, active = well fitted cell-killing curve with a large enough effect in the repeat runs; inconclusive = weak or mixed curves, or effect the other way; inactive = flat fitted curve, though single readings scatter.

How the values were obtained:
[1] = cAMP Responsive Elements (CRE) small molecule antagonists, cell-based qHTS assay: qHTS cell viability counter screen (AID 2060913); details: CRE-bla HEK293T viability, CellTiter-Glo luminescence, 5 h; series mostly up to 92.4 µM; note: nearly all actives have a fitted effect of over 40% in size
Procedure, shortened: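 Steps: cells plated and held 18 hrs at 37 C/5% CO2; compounds and NKH477 (0.25 uM final) added; 3 hrs incubation; reporter substrate read; CellTiter-Glo added to measure cytotoxicity by luminescence.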

[2] = cAMP Responsive Elements (CRE) small molecule agonists, cell-based qHTS assay: qHTS cell viability counter screen (AID 2060914); details: CRE-bla HEK293T viability, CellTiter-Glo luminescence, 5 h; series mostly up to 92.4 µM; note: nearly all actives have a fitted effect of over 50% in size
Procedure, shortened: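 Cytotoxicity was measured as ATP luminescence (CellTiter-Glo, 30 min at room temperature) in the same wells as the CRE-bla FRET read-out. HEK293T CRE-bla cells had 3 h compound exposure at 37C/5% CO2.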

CCCCCc1ccc(Cl)cc1
Potency [1]: inactive | Potency [2]: inactive

O=Cc1ccc(Cl)c(Cl)c1
Potency [1]: inactive | Potency [2]: inactive

CC1CCCO1 (stereo unspecified)
Potency [1]: inactive | Potency [2]: inactive

CCCCC(CC)COC(=O)/C=C\C(=O)OCC(CC)CCCC (stereo unspecified)
Potency [1]: inactive | Potency [2]: inactive

COc1ccc2[nH]cc(CCNC(C)=O)c2c1
Potency [1]: inactive | Potency [2]: inactive

OC(CN1CCC(Cc2ccc(F)cc2)CC1)c1ccc(Cl)cc1 (stereo unspecified)
Potency [1]: inactive | Potency [2]: inactive

CCOC(=O)C(C)O (stereo unspecified)
Potency [1]: inactive | Potency [2]: inactive

CC/C=C\CCOC(C)=O
Potency [1]: inactive | Potency [2]: inactive
